# Reference: PubChem BioAssay (NCI)
# Where “and” joins values, the source holds several entries; their conditions need not be identical. Identical values can stand only once. The panel holds about 83,000 compounds, 20% with a hit somewhere; the sample as a whole holds those more often.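 Step 1: grow cells in 96-well plates. Step 2: add test compound at a single concentration. Step 3: incubate 48 h. Step 4: record percent growth.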 Calls of active or inactive are those of the source. The calls were made as follows: active = growth percent below 10; inactive = the rest.
# Tests used:
# Test in all cases: NCI-60 one-dose screen, 48 h (100 = growth as untreated, 0 = no growth, -100 = all killed)
# Conditions in all cases: 10 µM unless noted
# [1] = test system: HCT-15 colon
# [2] = test system: HT29 colon
# [3] = test system: SNB-75 CNS
# [4] = test system: SNB-19 CNS
# [5] = test system: U251 CNS
# [6] = test system: SK-MEL-5 melanoma
# [7] = test system: UACC-62 melanoma
# [8] = test system: LOX IMVI melanoma
# [9] = test system: SK-MEL-28 melanoma
# [10] = test system: SK-MEL-2 melanoma
# [11] = test system: EKVX NSCLC
# [12] = test system: SN12C renal
# [13] = test system: UO-31 renal
# [14] = test system: TK-10 renal
# [15] = test system: ACHN renal
# [16] = test system: CAKI-1 renal
# [17] = test system: A498 renal
# [18] = test system: CCRF-CEM leukemia
# [19] = test system: MOLT-4 leukemia
# [20] = test system: PC-3 prostate
Compound,growth [1],growth [2],growth [3],growth [4],growth [5],growth [6],growth [7],growth [8],growth [9],growth [10],growth [11],growth [12],growth [13],growth [14],growth [15],growth [16],growth [17],growth [18],growth [19],growth [20]
CCOC(=O)Nc1ccc2c(c1)/C(=N\NC(N)=S)c1ccccc1-2,22.1% (inactive) and 38.2% (inactive),29.6% (inactive) and 25.8% (inactive),70.2% (inactive) and 66.4% (inactive),78.4% (inactive) and 75.3% (inactive),52.6% (inactive) and 48.8% (inactive),38.1% (inactive) and 44.2% (inactive),37.3% (inactive) and 51.3% (inactive),54.4% (inactive) and 58.4% (inactive),50% (inactive) and 75.4% (inactive),70.1% (inactive) and 93.2% (inactive),68.3% (inactive) and 70.8% (inactive),73.3% (inactive) and 71.9% (inactive),68% (inactive) and 82.5% (inactive),82.2% (inactive) and 107% (inactive),56.8% (inactive) and 68.7% (inactive),43% (inactive) and 73.4% (inactive),46.6% (inactive) and 65.5% (inactive),19.9% (inactive) and 27.8% (inactive),46% (inactive) and 41.8% (inactive),–
CNc1cc(-c2cccc(OC(F)(F)F)c2)nc2ccc(N3CCCC3)cc12,13.5% (inactive) and -8.32% (active) and 3.05% (active),5.99% (active) and 1.66% (active) and 1.06% (active),107% (inactive) and 76.5% (inactive),18.7% (inactive) and 12.2% (inactive) and 16.2% (inactive),-42.1% (active) and -81.2% (active) and -79.4% (active),-77.4% (active) and -88.7% (active) and -70.6% (active),-71.8% (active) and -74.8% (active) and -72.1% (active),-64.1% (active) and -93.8% (active) and -90.1% (active),-66.3% (active) and -82.3% (active) and -64.4% (active),85.6% (inactive) and -78.5% (active) and -74.4% (active),84.1% (inactive) and 39.2% (inactive) and 11.9% (inactive),-18.5% (active) and -44.5% (active) and -23.2% (active),7.85% (active) and -81.2% (active) and 26.1% (inactive),-55% (active) and -45.4% (active) and -12% (active),-99.6% (active) and -99.5% (active) and -98.9% (active),68.2% (inactive) and -88.8% (active) and -50.9% (active),77.2% (inactive) and 45.9% (inactive) and 47.7% (inactive),-36.5% (active) and -23.4% (active) and -0.147% (active),-38.6% (active) and -30.7% (active) and 2.3% (active),–
O=C=NC(c1ccccc1)(c1ccccc1)c1ccccc1,102% (inactive),99.9% (inactive),84.7% (inactive),–,99.4% (inactive),114% (inactive),101% (inactive),102% (inactive),114% (inactive),118% (inactive),111% (inactive),102% (inactive),71.9% (inactive),110% (inactive),99.2% (inactive),91.7% (inactive),116% (inactive),102% (inactive),92.2% (inactive),102% (inactive)
Clc1ccc(NC(Nc2ccc(Cl)cc2)C(Cl)(Cl)Cl)cc1,65.6% (inactive) and 88.7% (inactive),101% (inactive) and 98.4% (inactive),79.2% (inactive) and 105% (inactive),104% (inactive) and 112% (inactive),95% (inactive) and 110% (inactive),91.3% (inactive) and 85.3% (inactive),9.46% (active) and 62.8% (inactive),74.5% (inactive),105% (inactive) and 114% (inactive),85.6% (inactive) and 95.8% (inactive),85.7% (inactive) and 99.3% (inactive),–,25.5% (inactive) and 75.1% (inactive),110% (inactive) and 92.3% (inactive),41.6% (inactive),66% (inactive),107% (inactive) and 101% (inactive),95% (inactive),70.3% (inactive) and 89.5% (inactive),–
CCC(O)c1ccccc1 (stereo unspecified),113% (inactive) and 105% (inactive),104% (inactive) and 105% (inactive),88% (inactive) and 97.5% (inactive),110% (inactive) and 103% (inactive),102% (inactive),107% (inactive) and 95.3% (inactive),111% (inactive) and 97.7% (inactive),104% (inactive) and 108% (inactive),75.7% (inactive) and 98.6% (inactive),104% (inactive),94.1% (inactive) and 110% (inactive),98.1% (inactive) and 96.2% (inactive),98.8% (inactive) and 91.3% (inactive),113% (inactive) and 111% (inactive),107% (inactive) and 111% (inactive),-23.1% (active) and 97% (inactive),88.5% (inactive) and 92.8% (inactive),103% (inactive) and 92% (inactive),98.1% (inactive) and 78.8% (inactive),–
CCN(CC)CCNc1cc(-c2cccc(OC(F)(F)F)c2)nc2ccc(N3CCCC3)cc12,24.3% (inactive) and 3.13% (active) and 13.6% (inactive),10.9% (inactive) and -11.1% (active) and 1.35% (active),86.4% (inactive) and 51.9% (inactive),2.91% (active) and 15.2% (inactive) and 36.9% (inactive),46.2% (inactive) and -36.6% (active) and 15.6% (inactive),-2.81% (active) and -88% (active) and 7.43% (active),-64.9% (active) and -73.2% (active) and -23.9% (active),-40.9% (active) and -59.6% (active) and -51.7% (active),-9.25% (active) and -32.5% (active) and 11% (inactive),52.2% (inactive) and -30.5% (active) and 4.6% (active),73.5% (inactive) and 59.5% (inactive) and 42.8% (inactive),3.62% (active) and 3.14% (active) and 38.1% (inactive),10.4% (inactive) and -12.9% (active) and 29.7% (inactive),74.5% (inactive) and 19.1% (inactive) and 40.1% (inactive),24.4% (inactive) and 12.9% (inactive) and 27.7% (inactive),49.1% (inactive) and 34.2% (inactive) and 23.1% (inactive),71.2% (inactive) and 4.86% (active) and 50.8% (inactive),-30.4% (active) and -4.6% (active) and 2.25% (active),-19.7% (active) and -14.3% (active) and 3.16% (active),–
Cc1ccc(-c2noc(C)n2)cc1,101% (inactive),98.3% (inactive),85.9% (inactive),105% (inactive),–,99.7% (inactive),105% (inactive),99.7% (inactive),110% (inactive),–,–,102% (inactive),84% (inactive),107% (inactive),105% (inactive),94.5% (inactive),80.8% (inactive),103% (inactive),90.5% (inactive),–
O=[N+]([O-])c1ccccc1N(S(=O)(=O)c1ccccc1)S(=O)(=O)c1ccccc1,105% (inactive) and 90.4% (inactive),109% (inactive) and 103% (inactive),96.2% (inactive),–,91.5% (inactive) and 87.8% (inactive),110% (inactive),76.1% (inactive) and 66% (inactive),98.7% (inactive) and 84.7% (inactive),115% (inactive) and 111% (inactive),106% (inactive),102% (inactive) and 85.1% (inactive),102% (inactive) and 99.2% (inactive),86.7% (inactive) and 67% (inactive),93.3% (inactive) and 97.1% (inactive),102% (inactive) and 93.4% (inactive),79.4% (inactive) and 56.3% (inactive),86.9% (inactive) and 98.6% (inactive),53.7% (inactive) and 105% (inactive),–,80.3% (inactive) and 77.7% (inactive)
O=C(CCc1ccc(O)cc1)N/N=C/c1cc(Br)ccc1O,28.7% (inactive),98.4% (inactive),79.4% (inactive),69.6% (inactive),49.2% (inactive),45.3% (inactive),37.7% (inactive),21.1% (inactive),69.5% (inactive),80.7% (inactive),91% (inactive),63.7% (inactive),19.5% (inactive),88.9% (inactive),27% (inactive),18.7% (inactive),78.5% (inactive),13.3% (inactive),8.16% (active),–
